Composite z-score and z-score data for 6 compounds are collected here from PubChem BioAssay.

The source made the active and inactive calls. Unless noted, the rule behind the calls is not given here.

The nature of test [1]: compounds binding Alexa647 anti-His antibody – biochemical, small-molecule microarray, 635 nm fluorescence, artefact control for SMM control protein annotation, primary screen (AID 1128).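 Note: score merges feature fluorescence with signal-to-noise for each printed compound spot.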 To be noted: higher = more signal.
Test [2] deals with Human papillomavirus type 1a E7 protein (residues 1-88). The experiment in a line: HPV1a E7 small-molecule binders, primary screen, biochemical, small-molecule microarray, residues 1-88, 635 nm (AID 1129). To be noted: small-molecule microarray binding, fluorescence 635 nm; higher = more signal.
Test [3] has as its target Focal adhesion kinase 1 (Homo sapiens) (UniProt Q05397). Briefly: PTK2 protein binding on printed compound slides – biochemical, small-molecule microarray, 635/667 nm fluorescence, BSA, DTT, primary screen (AID 1130).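 Note: composite of spot emission at 667 nm and signal to noise over triplicate slides.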 To be noted: 635 nm fluorescence, higher = more signal.
The test system of test [4] is Fibrinogen (Alexa647-labelled). Briefly: Alexa647-fibrinogen binding to printed small molecules – biochemical, small-molecule microarray, 635/667 nm fluorescence, artefact control for SMM control-protein annotation, profiling panel (AID 1131).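 Note: z-score merges 667 nm fluorescence with per-spot signal-to-noise over triplicate slides.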 To be noted: fibrinogen-A647 binding fluorescence, higher = more signal.
The target in test [5] is Follistatin (Homo sapiens) (UniProt P19883). Briefly: FST protein binding to printed compounds – biochemical, small-molecule microarray, 635/667 nm fluorescence, primary screen (AID 1132). Particulars: 635 nm fluorescence, higher = more signal.
Chain of Follistatin (Homo sapiens) (P19883 whole entry, looked up): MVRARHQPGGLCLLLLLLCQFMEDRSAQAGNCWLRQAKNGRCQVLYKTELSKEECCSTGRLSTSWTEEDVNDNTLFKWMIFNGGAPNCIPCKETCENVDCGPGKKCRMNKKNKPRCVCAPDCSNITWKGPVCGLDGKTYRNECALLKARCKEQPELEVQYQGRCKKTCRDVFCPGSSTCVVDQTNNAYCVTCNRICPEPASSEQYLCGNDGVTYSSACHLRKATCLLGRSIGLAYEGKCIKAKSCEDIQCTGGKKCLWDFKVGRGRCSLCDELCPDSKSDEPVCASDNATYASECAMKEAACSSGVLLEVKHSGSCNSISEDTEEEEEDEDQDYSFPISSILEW
For test [6], the target named is Fibroblast growth factor 2 (Homo sapiens) (UniProt P09038). Briefly: basic fibroblast growth factor binding to printed compounds – biochemical, small-molecule microarray, 635/667 nm fluorescence, primary screen (AID 1133). Particulars: FGF2, fluorescence 635/667, higher = more signal.
Chain of Fibroblast growth factor 2 (Homo sapiens) (P09038 whole entry, looked up): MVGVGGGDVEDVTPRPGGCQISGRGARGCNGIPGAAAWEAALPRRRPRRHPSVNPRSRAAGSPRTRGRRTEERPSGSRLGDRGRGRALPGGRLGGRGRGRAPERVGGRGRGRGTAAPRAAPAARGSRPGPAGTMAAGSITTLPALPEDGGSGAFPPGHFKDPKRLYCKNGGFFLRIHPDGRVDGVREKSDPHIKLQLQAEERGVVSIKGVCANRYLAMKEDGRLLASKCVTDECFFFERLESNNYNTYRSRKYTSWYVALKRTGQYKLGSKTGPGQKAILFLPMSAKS
Test [7] in a line: JC-1 mitochondrial potential readout, lung cancer cells – cell-based, A549, JC-1 fluorescence, basal, 24 h, 100 nL, profiling panel (AID 1138).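 Note: A549 lung adenocarcinoma cells under basal conditions with no added stimulus; test concentration not given here.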 To be noted: higher = more signal.
Another test has as its system Lefty1. Briefly: Lefty1 protein binding to printed compounds – biochemical, small-molecule microarray, 635/667 nm fluorescence, primary screen (AID 1139). To be noted: fluorescence 635/667, higher = more signal.
For test [8], the system named is wheat germ agglutinin (Triticum aestivum), Alexa647-labelled. The experiment in a line: Alexa647-WGA lectin binding to printed small molecules – biochemical, small-molecule microarray, 635/667 nm fluorescence, artefact control for SMM control-protein annotation, profiling panel (AID 1140).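 Note: score merges 667 nm feature emission with signal to noise over triplicate slides.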 To be noted: WGA-A647 binding, 635 nm fluorescence, higher = more signal.
The target of test [9] is Luciferin 4-monooxygenase (Photinus pyralis) (UniProt P08659). Briefly: inhibition of purified Photinus pyralis luciferase – biochemical, luminescence, purified enzyme, 2006 set, primary screen (AID 1141).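 Note: cell-free assay with purified firefly luciferase at 100 ng per well in PBS; test concentration not given here.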 To be noted: purified firefly luciferase, SteadyGlo luminescence, 30 min; higher = more signal, called active from +8 up or from −8 down.
Chain of Luciferin 4-monooxygenase (Photinus pyralis) (P08659 whole entry, looked up): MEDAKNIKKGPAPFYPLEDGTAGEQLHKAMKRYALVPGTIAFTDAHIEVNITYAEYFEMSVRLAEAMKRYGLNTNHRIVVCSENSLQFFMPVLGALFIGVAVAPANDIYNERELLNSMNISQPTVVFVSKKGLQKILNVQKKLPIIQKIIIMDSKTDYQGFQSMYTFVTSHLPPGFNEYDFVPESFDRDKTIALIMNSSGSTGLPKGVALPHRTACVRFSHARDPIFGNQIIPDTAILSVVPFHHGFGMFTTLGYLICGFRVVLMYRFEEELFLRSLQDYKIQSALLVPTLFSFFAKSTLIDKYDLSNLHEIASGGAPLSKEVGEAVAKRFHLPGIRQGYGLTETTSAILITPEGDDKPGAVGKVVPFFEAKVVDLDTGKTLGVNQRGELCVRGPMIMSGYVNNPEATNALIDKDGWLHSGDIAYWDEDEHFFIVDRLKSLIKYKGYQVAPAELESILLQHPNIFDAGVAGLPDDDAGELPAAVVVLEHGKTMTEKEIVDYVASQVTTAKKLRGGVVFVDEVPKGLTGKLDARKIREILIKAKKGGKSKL
Test [10] relates to Wnt5a (protein binding on small-molecule microarray). Briefly: small molecules binding Wnt5a protein – biophysical, small-molecule microarray, 635/667 nm fluorescence, primary screen (AID 1142).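 Note: fluorescence read at 667 nm with signal to noise per printed feature.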 To be noted: 635 nm fluorescence, higher = more signal.
The nature of test [11]: ATP-based viability of Huh7 replicon cells – cell-based, CellTiter-Glo luminescence, basal, 48 h, cytotoxicity control for HCV replication inhibitor project, primary screen (AID 1143).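 Note: Huh7 hepatoma cells carrying a hepatitis C replication reporter with no stimulus; test concentration not given here.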 To be noted: higher = more signal, called active from +8 up or from −8 down. On the technique in general: A replicon is a self-replicating genome or part of one, used to study replication in cells.

A short description of test [12]: Pseudomonas biofilm growth suppression – PAO1 strain, BacTiter-Glo luminescence, LB-PBS, primary screen (AID 1144). Particulars: P. aeruginosa PAO1 biofilm, 12 h, higher = more signal.
A short description of test [13]: basal CRE-LacZ reporter activity in PC12 – cell-based, unstimulated, primary screen (AID 1145). To be noted: no forskolin, luminescence, 4.5 h, higher = more signal, called active from +8 up or from −8 down.
Test [14] can be described thus: forskolin-driven CRE-LacZ activity in PC12 – cell-based, CRE-LacZ reporter, forskolin-stimulated, primary screen (AID 1146).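 Note: PC12 cells with 6xCRE LacZ reporter stimulated by forskolin 10 µM; beta-galactosidase reporter signal reflecting CREB driven transcription.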 Particulars: luminescence, 4.5 h, higher = more signal, called active from +8 up or from −8 down.
Test [15] deals with Streptavidin (Streptomyces avidinii) (UniProt P22629). The experiment in a line: compounds binding control protein streptavidin – biophysical, small-molecule microarray, 635/667 nm fluorescence, artefact control for SMM compound annotation, primary screen (AID 1147).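 Note: signal reflects streptavidin binding to arrayed compounds as a control protein.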 To be noted: higher = more signal.
Chain of Streptavidin (Streptomyces avidinii) (P22629 whole entry, looked up): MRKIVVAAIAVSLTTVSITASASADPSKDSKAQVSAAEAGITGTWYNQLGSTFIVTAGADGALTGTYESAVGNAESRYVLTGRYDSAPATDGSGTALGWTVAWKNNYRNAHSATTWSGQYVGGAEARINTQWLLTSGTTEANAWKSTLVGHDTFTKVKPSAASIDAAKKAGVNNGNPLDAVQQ
Test [16] can be described thus: probe aInhba binding on compound microarray – biochemical, small-molecule microarray, 635/667 nm fluorescence, primary screen (AID 1148).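 Note: score merges 667nm spot fluorescence with signal-to-noise for antibody binding to printed compounds.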 Particulars: higher = more signal.
Test [17] has as its target Torsin-1A (Homo sapiens) (UniProt O14656). The experiment in a line: TOR1A wild-type binding on microarray – cell lysate, small-molecule microarray, lysate, 635/667 nm, primary screen (AID 1149). To be noted: COS7 hTOR1A-WT lysate, 635 nm fluorescence, higher = more signal.
For test [18] the target is unchanged. The experiment in a line: torsin A mutant lysate binding on microarrays – cell lysate, small-molecule microarray, COS7 lysate, 635/667 nm fluorescence, primary screen (AID 1150).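 Note: score pools 667 nm emission and signal to noise measuring lysate protein binding.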 To be noted: COS7 hTOR1A mutant lysate, 635 nm fluorescence, higher = more signal.
Test [19] has as its system Sonic hedgehog protein (Shh). The experiment in a line: Sonic hedgehog microarray binding compounds – biochemical, small-molecule microarray, 635/667 nm fluorescence, primary screen (AID 1151).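 Note: Shh protein binding to compounds spotted on small-molecule microarray slides; score combines spot fluorescence intensity with signal-to-noise across triplicate slides.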 Particulars: 635 nm fluorescence, higher = more signal.

Chain of Torsin-1A (Homo sapiens) (O14656 whole entry, looked up): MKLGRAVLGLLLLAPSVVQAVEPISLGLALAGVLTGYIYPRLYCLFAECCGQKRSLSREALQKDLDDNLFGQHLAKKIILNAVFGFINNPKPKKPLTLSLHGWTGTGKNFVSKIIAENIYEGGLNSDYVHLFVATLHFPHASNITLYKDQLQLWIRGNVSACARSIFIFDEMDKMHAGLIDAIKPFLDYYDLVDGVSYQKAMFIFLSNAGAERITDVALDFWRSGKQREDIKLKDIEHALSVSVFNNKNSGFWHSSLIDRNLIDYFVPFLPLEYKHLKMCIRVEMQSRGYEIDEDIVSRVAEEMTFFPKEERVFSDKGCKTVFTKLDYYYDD
Chain of Focal adhesion kinase 1 (Homo sapiens) (Q05397 whole entry, looked up): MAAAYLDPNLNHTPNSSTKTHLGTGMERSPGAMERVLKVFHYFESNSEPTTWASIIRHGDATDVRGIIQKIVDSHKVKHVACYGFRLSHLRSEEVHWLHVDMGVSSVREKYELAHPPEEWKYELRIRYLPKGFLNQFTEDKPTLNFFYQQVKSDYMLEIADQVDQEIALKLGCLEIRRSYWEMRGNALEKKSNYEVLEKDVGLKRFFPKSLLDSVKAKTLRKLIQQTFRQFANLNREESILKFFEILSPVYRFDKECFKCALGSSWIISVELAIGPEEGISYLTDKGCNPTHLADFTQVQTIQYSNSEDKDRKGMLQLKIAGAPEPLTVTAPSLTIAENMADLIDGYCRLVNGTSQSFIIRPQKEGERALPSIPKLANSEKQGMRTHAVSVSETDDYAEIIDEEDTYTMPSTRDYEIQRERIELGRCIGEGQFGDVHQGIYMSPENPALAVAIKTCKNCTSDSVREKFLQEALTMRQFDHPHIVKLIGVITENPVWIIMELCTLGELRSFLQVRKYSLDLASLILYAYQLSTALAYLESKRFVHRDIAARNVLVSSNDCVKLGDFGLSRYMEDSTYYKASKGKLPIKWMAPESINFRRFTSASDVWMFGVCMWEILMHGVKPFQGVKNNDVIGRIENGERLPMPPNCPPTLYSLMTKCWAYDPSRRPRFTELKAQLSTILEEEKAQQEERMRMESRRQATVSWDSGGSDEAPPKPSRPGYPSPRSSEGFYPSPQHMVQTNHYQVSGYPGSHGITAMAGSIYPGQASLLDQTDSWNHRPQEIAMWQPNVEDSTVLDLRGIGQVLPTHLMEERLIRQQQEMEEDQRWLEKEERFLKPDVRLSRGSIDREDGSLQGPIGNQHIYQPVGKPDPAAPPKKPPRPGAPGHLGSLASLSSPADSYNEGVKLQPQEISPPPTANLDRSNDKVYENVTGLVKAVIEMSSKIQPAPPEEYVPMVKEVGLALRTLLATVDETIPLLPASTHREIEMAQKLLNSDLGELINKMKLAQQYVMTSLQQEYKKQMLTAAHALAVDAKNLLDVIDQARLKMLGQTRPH

With `O=C(NCc1ccccc1)[C@@]1(Cc2ccccc2)N=C(c2ccc(OCCCO)cc2)O[C@H]1c1ccccc1`, the composite z-score was 1.47 in test [1]; 1.22 in test [2]; 0.45 in [3]; 0.866 in test [4]; 0.368 in test [5]; -0.352 in test [6]. Also, the composite z-score in the test on Lefty1 was -0.872; in test [8], 1.05; in test [10], 0.209; in test [15], 1.15; in test [16], 0.161; with Torsin-1A (Homo sapiens) [17], 0.924. Moreover, the composite z-score with Torsin-1A (Homo sapiens) [18] was 0.918; in test [19], -0.183. Further, the z-score in test [7] was 0.164; in test [9] it was 0.712 (inactive); in test [11], -3.5 (inactive); in test [12], -0.883 (inactive); in [13], -0.183 (inactive); in test [14] it was -0.413 (inactive).

As for `COc1ccc([Si](C)(C)[C@H]2[C@H](CC(=O)N3Cc4ccccc4C[C@H]3CO)O[C@@]3(C(=O)N(Cc4ccc(N5CCC5=O)cc4)c4ccccc43)[C@@H]2C)cc1`, the composite z-score in test [1] stood at 1.72; in [2], 1.13; in [3], 1.12; in [4] it was 0.42; in [5] it was 1.33; in test [6], 1.32. Further, the composite z-score in the test with Lefty1 stood at 1.56; in test [8], 0.104; in test [10], 0.66; in [15], 0.679; in [16], 0.256; with Torsin-1A (Homo sapiens) [17], 1.27. Besides, the composite z-score with Torsin-1A (Homo sapiens) [18] is 0.574; in [19] it was 1.85. Besides, the z-score was 1.11 in test [7]; 0.511 (inactive) in [9]; -6.48 (inactive) in [11]; 0.522 (inactive) in [12]; 0.656 (inactive) in test [13]; -0.317 (inactive) in test [14].

On to `CCCCC=C[C@@H](NC(=O)Oc1cccc(C(F)(F)F)c1)c1ccccc1`, for which the composite z-score in test [1] was 0.291; in [2], 1.21; in [3], 0.0053; in test [4], 1.01; in test [5], 0.572; in test [6] it was 1.63. Also, the composite z-score is -0.0322 in the test with Lefty1; 1.15 in test [8]; 1.61 in test [10]; 1.84 in [15]; 0.996 in test [16]; 0.961 with Torsin-1A (Homo sapiens) [17]. Further, the composite z-score was 0.947 with Torsin-1A (Homo sapiens) [18] and -0.629 in [19]. Besides, the z-score is -1.68 in test [7]; 1.52 (inactive) in test [9]; -3.46 (inactive) in [11]; -0.721 (inactive) in [12]; 0.201 (inactive) in [13]; 0.0897 (inactive) in [14].

As to `COc1ccc(C(=O)Nc2cccc(CN3C(=O)[C@]4(O[C@H](CCO)[C@@H]([Si](C)(C)c5ccc(OC)cc5)[C@@H]4C)c4ccccc43)c2)cc1`, the composite z-score in test [1] is 0.869; in test [2], 1.17; in test [3], 0.354; in [4], 0.579; in test [5] it was 1.24; in test [6], 0.699. Also, the composite z-score in the test with Lefty1 is 1.35; in test [8] it was 0.32; in test [10], 0.24; in test [15] it was 0.388; in test [16], -0.121; in the test with Torsin-1A (Homo sapiens) [17] it was 0.271. Further, the composite z-score in the test with Torsin-1A (Homo sapiens) [18] amounted to 0.424; in [19], 1.83. The z-score is -1.52 in test [7]; 0.681 (inactive) in test [9]; -8.03 (active) in test [11]; -0.694 (inactive) in test [12]; 10.9 (active) in test [13]; -1.29 (inactive) in test [14].

Consider `O=C(NCc1ccccc1)[C@@H]1c2ccccc2C(=O)N(CC23CC4CC(CC(C4)C2)C3)[C@H]1c1ccc(CO)cc1`, for which the composite z-score in test [1] was 0.153; in test [2], 1.19; in test [3] it was 0.0304; in test [4], 0.937; in [5], 1.17; in [6], 1.43. Further, the composite z-score is 0.884 in the test with Lefty1; 0.31 in [8]; 0.237 in test [10]; 0.467 in test [15]; -0.377 in test [16]; 0.239 with Torsin-1A (Homo sapiens) [17]. The composite z-score came out at 0.654 with Torsin-1A (Homo sapiens) [18] and 1.83 in test [19]. For the same compound, the z-score in [7] was 0.705; in test [9], -0.715 (inactive); in [11], -2 (inactive); in test [12], 0.196 (inactive); in test [13], -0.439 (inactive); in test [14] it was 0.707 (inactive).

With `C=CCNC(=O)[C@@H]1[C@H]2C(=O)O[C@H](c3ccccc3)[C@H](c3ccccc3)N2[C@H](c2ccc(OCCO)cc2)[C@@]12C(=O)Nc1ccc(C#Cc3ccc(OC)cc3)cc12`, the composite z-score in [1] was 0.785; in test [2], 1.18; in test [3], 0.452; in test [4], 0.798; in test [5], 1.42; in test [6], 0.989. In addition, the composite z-score worked out at 1.57 in the test with Lefty1; 1.17 in test [8]; 0.233 in test [10]; 1.01 in test [15]; 0.0125 in [16]; 0.406 with Torsin-1A (Homo sapiens) [17]. Besides, the results for the composite z-score (in the test with Torsin-1A (Homo sapiens) [18]; in [19]) were 0.602 and 1.64, respectively. Besides, the z-score in test [7] was -1.87; in test [9], -0.398 (inactive); in [11], -4.16 (inactive); in [12], -0.486 (inactive); in [13], -0.195 (inactive); in test [14] it was 0.236 (inactive).
